Out of some 5,500 compounds screened, about 2,000 (36%) were called active. Roughly 18% stayed inconclusive and do not appear here. Cut-off read from the data, not from the text of the source: active = normalized growth mostly below about 0.91 (no sharp cut-off); inconclusive = no clear call, values can overlap the other calls; inactive = mostly above about 0.92. This is one part of the list.
Assay: chemical genetic growth profiling, strain panel (AID 1159580);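 note: tested at 20 µM; growth read once vehicle control cultures reached saturation at 30 °C; 1 = growth at the plate median or of vehicle wells; lower values mean less growth of the strain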
Conditions: growth OD

Measured: normalized growth

CC(=O)Nc1c(I)cc(I)c(C(=O)O)c1I
inactive: S. cerevisiae deletion strains, locus YJR075W, strain HOC1, stronger effect = lower value 1 | S. cerevisiae deletion strains, locus YKL009W, strain mrt4, stronger effect = lower value 0.978 | S. cerevisiae deletion strains, locus YKL068W, stronger effect = lower value 0.986 | S. cerevisiae deletion strains, locus YKL085W, strain MDH1 (second series), stronger effect = lower value 1.01 | S. cerevisiae deletion strains, locus YKL085W, strain MDH1, stronger effect = lower value 1.01 | S. cerevisiae deletion strains, locus YKL160W, strain elf1, stronger effect = lower value 0.985 | S. cerevisiae deletion strains, locus YKL190W, strain CNB1, stronger effect = lower value 1.02 | S. cerevisiae deletion strains, locus YKR001C, strain vps1, stronger effect = lower value 0.986 | S. cerevisiae deletion strains, locus YKR026C, strain gcn3, stronger effect = lower value 0.975 | S. cerevisiae deletion strains, locus YKR091W, strain srl3, stronger effect = lower value 0.981 | S. cerevisiae deletion strains, locus YLL001W, strain dnm1, stronger effect = lower value 0.953 | S. cerevisiae deletion strains, locus YLL026W, stronger effect = lower value 0.985 | S. cerevisiae deletion strains, locus YLL041C, strain sdh2, stronger effect = lower value 0.972 | S. cerevisiae deletion strains, locus YLR027C, strain aat2, stronger effect = lower value 0.981 | S. cerevisiae deletion strains, locus YLR039C, strain RIC1, stronger effect = lower value 1.01 | S. cerevisiae deletion strains, locus YLR058C, strain SHM2, stronger effect = lower value 0.994 | S. cerevisiae deletion strains, locus YLR102C, strain apc9, stronger effect = lower value 0.991 | S. cerevisiae deletion strains, locus YLR113W, strain HOG1, stronger effect = lower value 1 | S. cerevisiae deletion strains, locus YLR221C, strain rsa3, stronger effect = lower value 1.01 | S. cerevisiae deletion strains, locus YLR258W, strain gsy2, stronger effect = lower value 0.976 | S. cerevisiae deletion strains, locus YLR262C, strain YPT6 (second series), stronger effect = lower value 0.971 | S. cerevisiae deletion strains, locus YLR262C, strain YPT6, stronger effect = lower value 0.954 | S. cerevisiae deletion strains, locus YLR268W, strain sec22, stronger effect = lower value 0.996 | S. cerevisiae deletion strains, locus YLR320W, strain mms22, stronger effect = lower value 0.99 | S. cerevisiae deletion strains, locus YLR330W, strain CHS5, stronger effect = lower value 0.998 | S. cerevisiae deletion strains, locus YLR342W, strain FKS1 (second series), stronger effect = lower value 1.04 | S. cerevisiae deletion strains, locus YLR342W, strain FKS1, stronger effect = lower value 0.978 | S. cerevisiae deletion strains, locus YLR357W, strain rsc2, stronger effect = lower value 1 | S. cerevisiae deletion strains, locus YLR370C, strain arc18, stronger effect = lower value 0.989 | S. cerevisiae deletion strains, locus YLR371W, strain rom2, stronger effect = lower value 0.993 | S. cerevisiae deletion strains, locus YLR384C, strain iki3, stronger effect = lower value 0.98 | S. cerevisiae deletion strains, locus YLR418C, strain cdc73, stronger effect = lower value 0.99 | S. cerevisiae deletion strains, locus YML016C, strain PPZ1, stronger effect = lower value 0.993 | S. cerevisiae deletion strains, locus YML032C, strain rad52, stronger effect = lower value 0.987 | S. cerevisiae deletion strains, locus YML120C, strain ndi1, stronger effect = lower value 0.981 | S. cerevisiae deletion strains, locus YML124C, strain tub3, stronger effect = lower value 0.988 | S. cerevisiae deletion strains, locus YMR058W, strain fet3, stronger effect = lower value 0.989 | S. cerevisiae deletion strains, locus YMR078C, strain ctf18, stronger effect = lower value 0.988 | S. cerevisiae deletion strains, locus YMR125W, strain sto1, stronger effect = lower value 0.96 | S. cerevisiae deletion strains, locus YMR129W, stronger effect = lower value 0.96 | S. cerevisiae deletion strains, locus YMR205C, strain PFK2, stronger effect = lower value 0.977 | S. cerevisiae deletion strains, locus YMR223W, strain ubp8, stronger effect = lower value 0.972 | S. cerevisiae deletion strains, locus YMR231W, strain pep5, stronger effect = lower value 0.982 | S. cerevisiae deletion strains, locus YMR263W, strain SAP30, stronger effect = lower value 1.01 | S. cerevisiae deletion strains, locus YMR307W, strain GAS1, stronger effect = lower value 1.07 | S. cerevisiae deletion strains, locus YNL067W, strain RPL9B, stronger effect = lower value 1 | S. cerevisiae deletion strains, locus YNL071W, strain lat1, stronger effect = lower value 0.987 | S. cerevisiae deletion strains, locus YNL128W, strain TEP1, stronger effect = lower value 1.01 | S. cerevisiae deletion strains, locus YNL153C, strain GIM3, stronger effect = lower value 0.993 | S. cerevisiae deletion strains, locus YNL183C, strain NPR1, stronger effect = lower value 0.968 | S. cerevisiae deletion strains, locus YNL209W, strain ssb2, stronger effect = lower value 0.99 | S. cerevisiae deletion strains, locus YNL233W, strain BNI4, stronger effect = lower value 0.998 | S. cerevisiae deletion strains, locus YNL248C, strain rpa49, stronger effect = lower value 0.992 | S. cerevisiae deletion strains, locus YNL250W, strain rad50, stronger effect = lower value 0.986 | S. cerevisiae deletion strains, locus YNL271C, strain bni1, stronger effect = lower value 0.989 | S. cerevisiae deletion strains, locus YNL298W, strain CLA4, stronger effect = lower value 0.986 | S. cerevisiae deletion strains, locus YNL307C, strain MCK1, stronger effect = lower value 0.987 | S. cerevisiae deletion strains, locus YNL322C, strain KRE1 (second series), stronger effect = lower value 0.971 | S. cerevisiae deletion strains, locus YNL322C, strain KRE1, stronger effect = lower value 1 | S. cerevisiae deletion strains, locus YNR049C, strain mso1, stronger effect = lower value 0.993 | S. cerevisiae deletion strains, locus YNR052C, strain pop2, stronger effect = lower value 0.999 | S. cerevisiae deletion strains, locus YOL006C, strain TOP1, stronger effect = lower value 1.02 | S. cerevisiae deletion strains, locus YOL012C, strain htz1 0.771 | S. cerevisiae deletion strains, locus YOL147C, strain pex11, stronger effect = lower value 0.992 | S. cerevisiae deletion strains, locus YOR001W, strain rrp6, stronger effect = lower value 0.976 | S. cerevisiae deletion strains, locus YOR061W, strain CKA2, stronger effect = lower value 1 | S. cerevisiae deletion strains, locus YOR069W, strain VPS5, stronger effect = lower value 0.988 | S. cerevisiae deletion strains, locus YOR070C, strain gyp1, stronger effect = lower value 0.988 | S. cerevisiae deletion strains, locus YOR080W, strain dia2, stronger effect = lower value 0.975 | S. cerevisiae deletion strains, locus YOR083W, strain WHI5, stronger effect = lower value 0.984 | S. cerevisiae deletion strains, locus YOR106W, strain vam3, stronger effect = lower value 0.964 | S. cerevisiae deletion strains, locus YOR136W, strain idh2, stronger effect = lower value 0.987 | S. cerevisiae deletion strains, locus YOR144C, strain elg1, stronger effect = lower value 0.995 | S. cerevisiae deletion strains, locus YOR184W, strain ser1, stronger effect = lower value 0.969 | S. cerevisiae deletion strains, locus YOR231W, strain MKK1, stronger effect = lower value 1.02 | S. cerevisiae deletion strains, locus YOR265W, strain rbl2, stronger effect = lower value 0.98 | S. cerevisiae deletion strains, locus YOR270C, strain vph1, stronger effect = lower value 0.951 | S. cerevisiae deletion strains, locus YOR290C, strain snf2, stronger effect = lower value 1 | S. cerevisiae deletion strains, locus YOR316C, strain cot1, stronger effect = lower value 0.991 | S. cerevisiae deletion strains, locus YPL051W, strain arl3, stronger effect = lower value 0.981 | S. cerevisiae deletion strains, locus YPL055C, strain LGE1, stronger effect = lower value 1.05 | S. cerevisiae deletion strains, locus YPL078C, strain atp4, stronger effect = lower value 0.961 | S. cerevisiae deletion strains, locus YPL106C, strain sse1, stronger effect = lower value 0.981 | S. cerevisiae deletion strains, locus YPL240C, strain hsp82, stronger effect = lower value 0.972 | S. cerevisiae deletion strains, locus YPL241C, strain CIN2, stronger effect = lower value 1.01 | S. cerevisiae deletion strains, locus YPL256C, strain CLN2, stronger effect = lower value 1.02 | S. cerevisiae deletion strains, locus YPR119W, strain clb2, stronger effect = lower value 0.986 | S. cerevisiae deletion strains, locus YPR141C, strain kar3, stronger effect = lower value 0.981 | S. cerevisiae deletion strains, locus YPR163C, strain tif3, stronger effect = lower value 0.997 | S. cerevisiae deletion strains, locus YPR167C, strain met16, stronger effect = lower value 0.983 | S. cerevisiae deletion strains, strain wtn01, stronger effect = lower value 0.986 | S. cerevisiae strains, strain wild type, stronger effect = lower value 1.05
